Measured values published in the supplement of paper PMC8728848.
The full list was thinned out, with the strongest signals kept by preference.

Legend:
Assay in all cases: glycan array binding signal (z-score within array); higher = stronger binding
Settings in all cases: glycan notation: IUPAC condensed, linker removed
[1] = biological target: Fuc(a1-2)Gal(b1-4)[Fuc(a1-3)]GlcNAc(b1-3)Gal(b1-4)[Fuc(a1-3)]GlcNAc
In short: (§1)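 The binding signal is a Z-score computed within each array and averaged over linkers. Arrays of the same protein sequence at different concentrations or buffers were also averaged together. Data originate from 3228 arrays in the Consortium for Functional Glycomics database, kept only where the protein sequence was available.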

[2] = biological target: Fuc(a1-2)[Gal(a1-3)]Gal(b1-3)GalNAc(b1-3)Gal(a1-4)Gal(b1-4)Glc
In short: as §1

[3] = biological target: Fuc(a1-2)[Gal(a1-3)]Gal(b1-4)GlcNAc(b1-2)Man(a1-3)[Fuc(a1-2)[Gal(a1-3)]Gal(b1-4)GlcNAc(b1-2)Man(a1-6)]Man(b1-4)GlcNAc(b1-4)[Fuc(a1-6)]GlcNAc
In short: as §1

[4] = biological target: Fuc(a1-2)[Gal(a1-3)]Gal(b1-4)GlcNAc(b1-3)GalNAc
In short: as §1

[5] = biological target: Fuc(a1-2)[GalNAc(a1-3)]Gal(b1-3)GlcNAc(b1-2)Man(a1-3)[Fuc(a1-2)[GalNAc(a1-3)]Gal(b1-3)GlcNAc(b1-2)Man(a1-6)]Man(b1-4)GlcNAc(b1-4)[Fuc(a1-6)]GlcNAc
In short: as §1

[6] = biological target: Fuc(a1-2)[GalNAc(a1-3)]Gal(b1-4)GlcNAc(b1-2)Man(a1-3)[Fuc(a1-2)[GalNAc(a1-3)]Gal(b1-4)GlcNAc(b1-2)Man(a1-6)]Man(b1-4)GlcNAc(b1-4)[Fuc(a1-6)]GlcNAc
In short: as §1

[7] = biological target: Fuc(a1-2)[GalNAc(b1-3)]Gal
In short: as §1

Fuc(a1-4)GlcNAc = biological target: Fuc(a1-4)GlcNAc
In short: as §1

Gal(a1-3)Gal = biological target: Gal(a1-3)Gal
In short: as §1

[8] = biological target: Gal(a1-3)Gal(b1-4)GlcNAc(b1-2)Man(a1-3)[Gal(a1-3)Gal(b1-4)GlcNAc(b1-2)Man(a1-6)]Man(b1-4)GlcNAc(b1-4)GlcNAc
In short: as §1

[9] = biological target: Gal(b1-3)GlcNAc(b1-3)Gal(b1-4)GlcNAc(b1-6)[Gal(b1-3)GlcNAc(b1-3)]Gal(b1-4)Glc
In short: as §1

[10] = biological target: Gal(b1-3)GlcNAc(b1-3)Gal(b1-4)[Fuc(a1-3)]GlcNAc
In short: as §1

[11] = biological target: Gal(b1-3)[Fuc(a1-4)]GlcNAc
In short: as §1

[12] = biological target: Gal(b1-4)GlcNAc(b1-2)Man(a1-3)[Gal(b1-4)GlcNAc(b1-2)Man(a1-6)]Man(b1-4)GlcNAc(b1-4)GlcNAc
In short: as §1

[13] = biological target: Gal(b1-4)GlcNAc(b1-3)Gal(b1-4)GlcNAc(b1-2)Man(a1-3)[Gal(b1-4)GlcNAc(b1-3)Gal(b1-4)GlcNAc(b1-2)Man(a1-6)]Man(b1-4)GlcNAc(b1-4)GlcNAc
In short: as §1

[14] = biological target: Gal(b1-4)GlcNAc(b1-3)Gal(b1-4)GlcNAc(b1-2)Man(a1-3)[Gal(b1-4)GlcNAc(b1-3)Gal(b1-4)GlcNAc(b1-2)Man(a1-6)]Man(b1-4)GlcNAc(b1-4)[Fuc(a1-6)]GlcNAc
In short: as §1

[15] = biological target: Gal(b1-4)GlcNAc(b1-3)Gal(b1-4)GlcNAc(b1-3)Gal(b1-4)GlcNAc(b1-2)[Gal(b1-4)GlcNAc(b1-3)Gal(b1-4)GlcNAc(b1-3)Gal(b1-4)GlcNAc(b1-6)]Man(a1-6)[Gal(b1-4)GlcNAc(b1-3)Gal(b1-4)GlcNAc(b1-3)Gal(b1-4)GlcNAc(b1-2)Man(a1-3)]Man(b1-4)GlcNAc(b1-4)[Fuc(a1-6)]GlcNAc
In short: as §1

[16] = biological target: Gal(b1-4)GlcNAc(b1-3)Gal(b1-4)GlcNAc(b1-3)Gal(b1-4)GlcNAc(b1-3)Gal(b1-4)GlcNAc(b1-2)Man(a1-3)[Gal(b1-4)GlcNAc(b1-3)Gal(b1-4)GlcNAc(b1-3)Gal(b1-4)GlcNAc(b1-3)Gal(b1-4)GlcNAc(b1-2)Man(a1-6)]Man(b1-4)GlcNAc(b1-4)[Fuc(a1-6)]GlcNAc
In short: as §1

[17] = biological target: Gal(b1-4)GlcNAc(b1-3)Gal(b1-4)GlcNAc(b1-3)Gal(b1-4)GlcNAc(b1-3)Gal(b1-4)GlcNAc(b1-3)Gal(b1-4)GlcNAc(b1-2)Man(a1-3)[Gal(b1-4)GlcNAc(b1-3)Gal(b1-4)GlcNAc(b1-3)Gal(b1-4)GlcNAc(b1-3)Gal(b1-4)GlcNAc(b1-3)Gal(b1-4)GlcNAc(b1-2)Man(a1-6)]Man(b1-4)GlcNAc(b1-4)GlcNAc
In short: as §1

[18] = biological target: Gal(b1-4)GlcNAc(b1-3)Gal(b1-4)GlcNAc(b1-3)Gal(b1-4)GlcNAc(b1-3)Gal(b1-4)GlcNAc(b1-3)Gal(b1-4)GlcNAc(b1-2)Man(a1-3)[Gal(b1-4)GlcNAc(b1-3)Gal(b1-4)GlcNAc(b1-3)Gal(b1-4)GlcNAc(b1-3)Gal(b1-4)GlcNAc(b1-3)Gal(b1-4)GlcNAc(b1-2)Man(a1-6)]Man(b1-4)GlcNAc(b1-4)[Fuc(a1-6)]GlcNAc
In short: as §1

[19] = biological target: Gal(b1-4)GlcNAc(b1-3)Gal(b1-4)GlcNAc(b1-3)Gal(b1-4)GlcNAc(b1-3)Gal(b1-4)GlcNAc(b1-3)Gal(b1-4)GlcNAc(b1-3)Gal(b1-4)GlcNAc(b1-2)Man(a1-3)[Gal(b1-4)GlcNAc(b1-3)Gal(b1-4)GlcNAc(b1-3)Gal(b1-4)GlcNAc(b1-3)Gal(b1-4)GlcNAc(b1-3)Gal(b1-4)GlcNAc(b1-3)Gal(b1-4)GlcNAc(b1-2)Man(a1-6)]Man(b1-4)GlcNAc(b1-4)GlcNAc
In short: as §1

[20] = biological target: Gal(b1-4)GlcNAc(b1-6)GalNAc
In short: as §1

Gal3S(b1-4)Glc6S = biological target: Gal3S(b1-4)Glc6S
In short: as §1

Gal6S(b1-4)GlcNAc = biological target: Gal6S(b1-4)GlcNAc
In short: as §1

Gal6S(b1-4)GlcNAc6S = biological target: Gal6S(b1-4)GlcNAc6S
In short: as §1

B1: SP15308B-bot-339-22-339 (Bacteroides ovatus) (protein)
chain: NEWEDEQYEQYVSFKAPIASGSDGVTTIYVRYKDNGKVTYQLPIIVSGSTVNSQDRDIHIAVDKDTLKTLNIERFSLYRPELWYTEMEEDKYEFPETVHIPAGSCVELLNIDFNLQDIDMLEKWVLPLTIVDDGSYAYQSHPRKNYAKALLKVVPFNNYSGSYTASSMKVYTYINGKPDTNARTTDKRTGYVVDNNSIFFYAGLINEDMDKDMRKKYKINVHFKEDGTLDMKQDDPSNEMEFELIGTPTYSSTSVMDATRPYLERRYVQIMFEYDFQDFTYGGSGTEVIPIKYRVAGSMTLLRNINTQIPDEDQQIEW
B1 was tested, and the “glycan array binding signal (z-score)” value [1] was -0.601, the “glycan array binding signal (z-score)” value [2] was -0.087 and the “glycan array binding signal (z-score)” value [3] was 0.241. The “glycan array binding signal (z-score)” value [4] was -0.515, the “glycan array binding signal (z-score)” value [5] was -0.323 and the “glycan array binding signal (z-score)” value [6] was -0.388. The “glycan array binding signal (z-score)” value [7] was 0.15, the “glycan array binding signal (z-score)” value (Fuc(a1-4)GlcNAc) was 2.58 and the “glycan array binding signal (z-score)” value (Gal(a1-3)Gal) was 0.449. For the same binder, the “glycan array binding signal (z-score)” value [8] was 3.88, the “glycan array binding signal (z-score)” value [9] was -0.129 and the “glycan array binding signal (z-score)” value [10] was -0.548. The “glycan array binding signal (z-score)” value [11] was -0.425, the “glycan array binding signal (z-score)” value [12] was -0.534 and the “glycan array binding signal (z-score)” value [13] was 2.8. For the same binder, the “glycan array binding signal (z-score)” value [14] was 2.57, the “glycan array binding signal (z-score)” value [15] was 2.24 and the “glycan array binding signal (z-score)” value [16] was 7.12. For the same binder, the “glycan array binding signal (z-score)” value [17] was 1.84, the “glycan array binding signal (z-score)” value [18] was 0.658 and the “glycan array binding signal (z-score)” value [19] was 6.94. For the same binder, the “glycan array binding signal (z-score)” value [20] was 0.182, the “glycan array binding signal (z-score)” value (Gal3S(b1-4)Glc6S) was -0.337 and the “glycan array binding signal (z-score)” value (Gal6S(b1-4)GlcNAc) was 1.87. The “glycan array binding signal (z-score)” value (Gal6S(b1-4)GlcNAc6S) was -0.252.
